This is an account of results in article PMC4336329 (PLoS ONE, 2015).

Structures are written as SMILES. Among all 310,000 compounds or so, about 14,000 (4.5%) showed an effect of 50% or more. The effect is printed as a negative number. This is one part of a sample in which strong results are shown more often than they occur.
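Further: peak tail current of the secondary pulse compared with the same well before compound.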

The target of this experiment is human ether-à-go-go-related gene (hERG) potassium channel (human, UniProt Q12809). The experiment in a line: primary screen, population patch clamp on CHO cells stably expressing hERG; higher = less effect of the substance.
human ether-à-go-go-related gene (hERG) potassium channel, sequence (Q12809 whole entry, looked up): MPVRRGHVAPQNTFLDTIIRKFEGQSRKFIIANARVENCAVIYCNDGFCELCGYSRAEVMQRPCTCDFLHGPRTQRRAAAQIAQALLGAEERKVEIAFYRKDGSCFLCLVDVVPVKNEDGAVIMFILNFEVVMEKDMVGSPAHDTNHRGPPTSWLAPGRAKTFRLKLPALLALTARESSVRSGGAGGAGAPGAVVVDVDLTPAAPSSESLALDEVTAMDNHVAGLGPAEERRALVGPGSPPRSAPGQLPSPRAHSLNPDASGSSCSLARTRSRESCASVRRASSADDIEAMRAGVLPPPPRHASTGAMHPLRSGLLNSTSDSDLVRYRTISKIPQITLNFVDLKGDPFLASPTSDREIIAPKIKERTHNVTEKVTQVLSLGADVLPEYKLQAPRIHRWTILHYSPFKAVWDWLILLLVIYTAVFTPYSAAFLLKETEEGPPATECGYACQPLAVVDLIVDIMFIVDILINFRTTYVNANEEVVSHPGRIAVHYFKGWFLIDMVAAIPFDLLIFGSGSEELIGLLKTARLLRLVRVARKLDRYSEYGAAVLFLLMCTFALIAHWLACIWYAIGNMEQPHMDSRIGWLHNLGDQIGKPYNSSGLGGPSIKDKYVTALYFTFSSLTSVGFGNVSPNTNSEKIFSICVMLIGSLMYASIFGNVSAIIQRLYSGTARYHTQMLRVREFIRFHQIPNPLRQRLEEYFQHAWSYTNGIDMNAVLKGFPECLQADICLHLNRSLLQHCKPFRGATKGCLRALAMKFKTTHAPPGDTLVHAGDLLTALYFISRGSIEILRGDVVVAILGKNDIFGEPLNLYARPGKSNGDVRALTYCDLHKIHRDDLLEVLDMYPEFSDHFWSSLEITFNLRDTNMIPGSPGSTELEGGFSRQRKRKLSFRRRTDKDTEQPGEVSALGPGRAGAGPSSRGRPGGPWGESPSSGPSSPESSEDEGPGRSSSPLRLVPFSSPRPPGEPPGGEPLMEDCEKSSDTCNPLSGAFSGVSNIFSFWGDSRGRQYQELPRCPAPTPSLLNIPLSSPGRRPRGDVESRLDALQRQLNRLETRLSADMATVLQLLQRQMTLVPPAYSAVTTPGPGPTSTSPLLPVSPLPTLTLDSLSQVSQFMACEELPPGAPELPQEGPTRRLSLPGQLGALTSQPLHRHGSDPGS
Turning to `CC(=O)CSc1nsc(SCC(C)=O)c1C#N`, the “hERG current change (%, negative = inhibition) at 10uM” value was 17.2%.
As for `CCn1nnc(NC(=O)c2ccc(Br)o2)n1`, the figure is 13.7%; as for `O=C(c1ccc2c(=O)n3c(nc2c1)CCCCC3)N1CCN(c2ccc(F)cc2)CC1`, -42.1%.
As for `COc1ccc(CN(C)C(=O)Cc2ccc(OC)c(S(=O)(=O)N3CCOCC3)c2)cc1`, the figure is -20.4%.
As for `CCNS(=O)(=O)c1ccc(CCC(=O)NCc2ccc(C)cc2)cc1`, the figure is -53.1%.
As for `CC(=O)Nc1ccc(NC(=O)c2ccc(N(Cc3ccccc3C)S(C)(=O)=O)cc2)cc1`, the “hERG current change (%, negative = inhibition) at 10uM” value was -7.68%.
As for `O=C(CSc1nnc(SCc2ccc(Cl)cc2)s1)N1CCN(C(=O)c2ccco2)CC1`, the figure is -33.7%; as for `Cc1sc2nc(C(C)Nc3ccccc3N3CCOCC3)[nH]c(=O)c2c1C` (stereo not drawn), 11.1%.
`COC(=O)C1=C(O)/C(=C\c2ccc(CNC(=O)C(=O)Nc3ccc(C)c(C)c3)o2)N=C1C`: the “hERG current change (%, negative = inhibition) at 10uM” value was -17.8%.
As for `O=C(CN1C(=O)NC(Cc2c[nH]c3ccccc23)C1=O)Nc1ccccc1Br` (stereo not drawn), the figure is -15.4%.
As for `Cc1ccccc1C(OCCN(C(C)C)C(C)C)c1ccccc1.O=C(O)/C=C\C(=O)O` (stereo not drawn), the figure is -68.3%; as for `COc1cccc(OC)c1OCCCNC1CCCC1.O=C(O)C(=O)O`, -7.84%.
As for `O=C(NCC1CCN(Cc2ccccc2Cl)CC1)Nc1ccccc1F`, the figure is -44.7%; as for `Cc1ccc(CN2CCN(Cc3cn[nH]c3-c3cccc(F)c3)CC2CCO)o1` (stereo not drawn), -25.8%; as for `COc1ccc(OC)c(NC(=O)Cn2c(CCC(=O)O)ccc2-c2ccccc2)c1`, -5.33%.
For `COc1ccc2oc(C(=O)OCc3nnc(-c4ccccc4)o3)c(C)c2c1`, the “hERG current change (%, negative = inhibition) at 10uM” value is given as 19.8%.
Regarding `Cc1cc(N2CCN(C)CC2)nc2ccc(NC(=O)c3cccnc3Cl)cc12`, the “hERG current change (%, negative = inhibition) at 10uM” value was -2.54%.
As for `CCN(CC#CCC1(O)c2ccccc2-c2ccccc21)C(C)C`, the figure is -9.99%; as for `CCOC(=O)c1ccc(S(=O)(=O)NNC(=O)COc2ccccc2C)cc1`, 27.5%; as for `COc1ccc(-c2ccc(OC)cc2)cc1`, 7.51%.
As for `Cc1ccc(C(=O)Nc2cccc(C(F)(F)F)c2)cc1NC(=O)c1cnnc2ccccc12`, the figure is -5.9%; as for `COc1ccc(-c2csc(NC(=O)Cc3ccccc3F)n2)cc1OC`, 2.29%.
As for `COc1ccc(O)c(CN2CCCC(N3CCN(c4ccccc4OC)CC3)C2)c1` (stereo not drawn), the figure is -11%; as for `CC(C)(C)n1cnc2cc(NC(=O)c3ccccc3)ccc21`, -9.28%.
Take `CCCCN(Cc1ccccc1)C(=O)CCN1C(=O)C2C3C=CC(C3)C2C1=O` (stereo not drawn): the “hERG current change (%, negative = inhibition) at 10uM” value is recorded as 1.48%.
As for `CCOC(=O)N1CCC(NC(=O)c2cc(COc3ccc(F)cc3Cl)on2)CC1`, the figure is -0.672%; as for `CCCn1nnc(NC(=O)c2cccc(OCC(C)C)c2)n1`, -3.93%.
As for `CCc1cccc(NC(=O)C2CCCN2S(=O)(=O)c2ccc3c(c2)CC(C)N3C(C)=O)c1` (stereo not drawn), the figure is -71.2%; as for `CN1/C(=C/C=C(C#N)C#N)C=Cc2ccccc21`, 11.5%; as for `Cc1ccc(N2CC(C(=O)NCc3n[nH]c(=O)c4ccccc34)CC2=O)cc1` (stereo not drawn), -23.8%.
As for `Cc1ccc2nc3nc(NCC4CCCO4)c(C(=O)NC4CCCCC4)cc3c(=O)n2c1` (stereo not drawn), the figure is -78.1%; as for `CCNCCC(CCC(C)C)c1ccc2c(c1)OCO2` (stereo not drawn), -72%; as for `CCSc1nnc(NC(=O)CSc2nc3c(c(=O)n2CC)SC(C)C3)s1` (stereo not drawn), 6.95%.
On to `OC1(c2ccc(F)cc2)CCN(Cc2cccnc2)CC1`, for which the “hERG current change (%, negative = inhibition) at 10uM” value is recorded as 4.22%.
As for `Cn1c2c(c(=O)c3ccccc31)CCC(C)(C)O2`, the figure is -3.57%; as for `COc1ccc(NC(=O)CCN2C(=O)c3cccc([N+](=O)[O-])c3C2=O)cc1`, -5.08%.
As for `O=C(c1cccc(Br)c1)N1CCN(c2cnn(-c3ccccc3)c(=O)c2Cl)CC1`, the figure is -47.4%.
In the case of `Cc1ccc(OCC(O)Cn2c(N3CCOCC3)nc3c2c(=O)[nH]c(=O)n3C)cc1` (stereo not drawn), the “hERG current change (%, negative = inhibition) at 10uM” value was -16.1%.
As for `C/C(=N\Nc1ncc(Cl)cc1Cl)c1ccc(OC(F)F)cc1`, the “hERG current change (%, negative = inhibition) at 10uM” value is recorded as -50.2%.
As for `CCN(CC)C(=O)c1ccc(CS(=O)(=O)c2ccc(OC)cc2)o1`, the figure is -0.122%.
With `Cc1ccc2nc(SCC(=O)N3c4ccccc4CC3C)c(C)cc2c1` (stereo not drawn), the “hERG current change (%, negative = inhibition) at 10uM” value is recorded as 7.54%.
As for `CC(C)COC(=O)c1ccc(NC(=O)C2C3CCC(C3)C2C(=O)O)cc1` (stereo not drawn), the figure is 7.41%.
As for `CC1CCN(C(=O)c2ccc([N+](=O)[O-])o2)CC1`, the figure is 4.53%; as for `COc1cccc(OCC(O)CN2CCN(c3ccc(Cl)cc3)CC2)c1` (stereo not drawn), -71.9%; as for `CCn1c(NCc2ccc(N(C)C)cc2)nc2ccccc21`, -41.2%.
As for `O=C1C2CCCN2C(=O)N1CCCN1CCN(c2ccc([N+](=O)[O-])cc2)CC1` (stereo not drawn), the figure is -68.3%; as for `CN1C(=O)S/C(=C/c2cccnc2)C1=O`, -0.904%; as for `Cc1ccc(C)c(S(=O)(=O)N/N=C/c2cccnc2)c1`, 7.65%.
With `CC(=O)n1cc([C@H]2C=C(C(=O)NCc3ccccc3)O[C@@H](OCCCCO)C2)c2ccccc21`, the “hERG current change (%, negative = inhibition) at 10uM” value is -62%.
As for `CCC1Nc2ncnc(N3CCCCC3)c2N(Cc2ccccc2)C1=O.O=C(O)C(F)(F)F` (stereo not drawn), the figure is -4.8%; as for `COCc1ccc(C(=O)N2CCCC(C(=O)c3cccc(C(F)(F)F)c3)C2)o1` (stereo not drawn), -0.276%.
In the case of `COc1ccc2cc(C#N)c(SCC(=O)N3CC(=O)Nc4ccccc43)nc2c1`, the “hERG current change (%, negative = inhibition) at 10uM” value is given as 14.9%.
For the compound `CSc1ccccc1NS(=O)(=O)c1cccc2nonc12`, the “hERG current change (%, negative = inhibition) at 10uM” value is on record as 1.51%.
As for `COc1ccc(-c2oc3ccccc3c(=O)c2OC(C)=O)cc1`, the figure is -11.3%.
